S1P3 antag: antagonists of human S1P3 receptor; Q99500; CHO S1P3 NFAT-BLA reporter, FRET fluorescence, antagonist mode; inhibition, % at 4.98 µM; hit rate 0.27% among 170,000;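 active = inhibition above the plate cutoff, the mean inhibition of test wells on that plate plus 3 SD, cut at about 28% in these data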;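 also: cells challenged with S1P at its EC80 of 0.8 µM; blue over green emission ratio from cleaved BLA substrate after 4 h stimulation; 0% = S1P-stimulated wells and 100% = unstimulated DMSO-only wells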
EP2 modulator: modulates human prostaglandin E2 receptor EP2 signaling; P43116; EP2-expressing cells, cAMP HTRF FRET, PGE2 co-stimulation; induction, % at 25 µM; hit rate 0.83% among 260,000;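 active = compounds whose cAMP rise, as percent of the full-agonist control response, exceeds 60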;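 also: rat C6 glioma line stably carrying human EP2 under a CMV promoter; the protocol text gives 20 µM as final concentration; 100% = response of wells given 1 µM PGE2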
Target sequence (P43116 whole entry, looked up): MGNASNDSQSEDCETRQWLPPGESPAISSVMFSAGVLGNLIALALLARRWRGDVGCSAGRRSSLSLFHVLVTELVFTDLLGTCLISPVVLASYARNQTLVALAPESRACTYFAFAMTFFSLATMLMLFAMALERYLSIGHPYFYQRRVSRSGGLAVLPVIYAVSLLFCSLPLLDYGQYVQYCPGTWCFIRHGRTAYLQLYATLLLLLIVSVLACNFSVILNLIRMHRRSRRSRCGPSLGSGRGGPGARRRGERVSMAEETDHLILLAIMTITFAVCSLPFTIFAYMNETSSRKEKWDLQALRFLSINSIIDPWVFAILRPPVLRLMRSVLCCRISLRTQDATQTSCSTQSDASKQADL
S1P4 ag: activates the human S1P4 receptor; activation, % at 4.98 µM; hit rate 0.35% among 220,000; S1P4-expressing cell line, agonist reporter assay; O95977; in the data active = activation above about 11%;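 also: 0% = DMSO vehicle and 100% = reference agonist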
Insulin prom inh: TRM-6 insulin promoter activity inhibition; hit rate 0.9% among 130,000; TRM-6 cells (human fetal islet line), insulin promoter-eGFP reporter, imaging; reporter expression induced with tamoxifen; inhibition, % at 2 µM; AID 1273;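 active = inhibition above the mean plus 3 SD, with well images judged a real hit on visual review, cut at about 60% in these data, passing the limit was not always enough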
PGE2 EP2 inh: blocks the human prostaglandin E2 receptor EP2; P43116; C6 glioma cells expressing human EP2, cAMP TR-FRET; cells stimulated with saturating PGE2; inhibition, % at 25 µM; hit rate 0.52% among 260,000;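 active = percent inhibition above 40 after rounding to a whole number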;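 also: rat C6 glioma host cells with rolipram phosphodiesterase inhibitor present; the protocol text gives 20 µM as final concentration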
S1P4 antag: antagonists of human S1P4 receptor | hit rate 0.26% among 220,000 | AID 1510 | O95977 | S1P4-expressing cells, antagonist mode, reporter read-out | inhibition, % at 4.98 µM; in the data active = inhibition above about 29%;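 also: 0% = wells stimulated with agonist and 100% = vehicle wells without agonist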
EP2 cAMP induct: human EP2 receptor cAMP induction, negative in counter-screens | shares compounds with EP2 modulator | AID 1080 | hit rate 47% among 1,300 | C6 glioma EP2 cells, cAMP HTRF induction; plus low (about EC15) PGE2 agonist | calls only at 20 µM (by protocol);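 active = cAMP induction above 50% in the main assay while under 30% in all four parallel counter assays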;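 also: rat C6 glioma cells stably expressing human EP2 receptor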
* hit, by the source's call; i = inactive; x = not tested or not shown; + = active, no number; ! = not active in a repeat. Shown are actives, neighbours in structure and some others; about 2.4% of the full set was active somewhere.

SMILES	S1P3 antag	EP2 modulator	S1P4 ag	Insulin prom inh	PGE2 EP2 inh	S1P4 antag	EP2 cAMP induct
CCOc1ccccc1C(=O)Nc1ccccc1-c1ccccc1	-12	78*	2	3	6	-7	+
CC1CCCN(C(=O)C2CCN(Cc3ccc(Cl)cc3)CC2)C1 (stereo unspecified)	x	-3	x	x	17	x	x
N#CC1=C(S)N(c2ccccc2)C2(CCCCC2)NC1=O	-4	71*	0	-8	13	1	i
CCN1CCCC1CN(Cc1ccccn1)Cc1nccn1C (stereo unspecified)	x	12	x	x	9	x	x
Cc1cccc(-c2csc(N)c2C(=O)OC(C)C)c1	x	96*	1	-6	9	-9	+
C=C(C)C1Cc2c(C)nn(-c3cc(C)c4ccccc4n3)c2C1 (stereo unspecified)	x	x	1	-81	x	-11	x
CCn1c(-c2ccccc2)c(C(=O)CCl)c2ccccc21	-6	78*	1	i	12	9	+
CCOC(=O)c1c(-c2ccc(-c3ccccc3)cc2)csc1NC(=O)CCN1CCOCC1	-12	73*	0	x	12	12	+
Cn1c(I)nc2ccccc21	x	-48	x	x	6	x	x
COc1ccc(Cn2c(/C=C/c3ccccc3)nc3ccccc32)cc1	x	43	-2	x	-2	-16	x
O=c1c(Br)c(N2CCCC2)cnn1-c1ccccc1	5	15	-2	11	7	-8	x
CN(C)S(=O)(=O)c1ccc(S(=O)(=O)N(CC(=O)Nc2ccccc2)Cc2cccs2)cc1	x	-31	x	x	6	x	x
Cn1c(=O)[nH]c(=O)c2c1nc(CN1CCN(c3cccc(Cl)c3)CC1)n2Cc1ccccc1Cl	-10	69*	-1	-114	6	-11	i
CCOC(=O)N/N=C/c1ccccc1F	x	-3	-3	x	x	-2	x
NC(=O)c1c(NC(=O)CCCSc2nc(-c3ccco3)cc(C(F)(F)F)n2)sc2c1CCC2	x	20	x	x	14	x	x
Cc1nc(C2CCC3C4CCC5=CC(=O)CC[C@]5(C)C4CC[C@]23C)cs1 (stereo partly specified)	11	21	-1	x	4	-2	x
O=c1[nH]c2ccc(Cl)cc2c(-c2ccccc2)c1N1CCOCC1	-19	69*	0	x	5	-4	i
CCc1nc(SCC(=O)Nc2nc3c(s2)CCCC3)c2ccccc2n1	x	87*	-1	x	12	0	i
COc1ccc(C2(O)CCN(CCNC(=O)C3CCCCC3)CC2)cc1	x	-21	x	x	7	x	x
OC1(c2ccccc2)CCN(Cc2ccc(N3CCCC3)c(F)c2)C1 (stereo unspecified)	x	-78	x	x	0	x	x
C#CCn1c(S(=O)(=O)Cc2ccccc2Cl)nc(-c2ccccc2)c1-c1ccccc1	x	72*	-2	-3	3	4	+
COc1ccc(N(CC(O)CN2CCC(C)CC2)S(=O)(=O)c2ccccc2)cc1 (stereo unspecified)	x	-9	x	x	7	x	x
O=C(O)c1ccc(C(=O)O)c(C(=O)Nc2ccc3c(c2)Cc2ccccc2-3)c1	x	92*	x	x	61*	x	+
Cc1ccc(C(=O)O)cc1NC(=S)NC(=O)c1ccc(-c2ccccc2)cc1	2	74*	-1	6	9	3	+
Cc1cc(=O)[nH]c(Nc2ccc(Cl)c(Cl)c2)n1	x	-45	x	x	9	x	x
SMILES	S1P3 antag	EP2 modulator	S1P4 ag	Insulin prom inh	PGE2 EP2 inh	S1P4 antag	EP2 cAMP induct
COCCCNC(=O)c1cc2c(=O)n3cc(C)ccc3nc2n(CCOC)c1=N	x	-12	x	x	7	x	x
CCCCSCc1nc2ccccn2c1Br	1	-31	-1	24	-1	-2	x
c1ccc(-c2csc3ncnc(N4CCc5ccccc5C4)c23)cc1	-7	72*	0	0	6	9	+
CC(C)C(=O)N1N=C2CCCCC2C1(O)C(F)(F)F (stereo unspecified)	5	22	2	14	6	-30	x
O=C(Nc1ccccc1Cl)N1CCSc2ccccc21	6	77*	1	x	9	-25	+
O=C(CSc1nnc(-c2ccc(Cl)cc2)n1Cc1ccco1)c1cccs1	20	70*	1	x	14	6	+
CC1CCCCC1NC(=O)Cn1nnc(-c2ccc(N(C)C)cc2)n1 (stereo unspecified)	x	-50	x	x	21	x	x
CSc1ccc2c(c1)N(CCC1CCCCN1C)c1ccccc1S2 (stereo unspecified)	4	-19	1	-86	13	-6	x
COc1ccccc1C(=O)Nc1ccc(Cc2ccncc2)cc1	21	-58	1	27	10	-10	x
Cc1cccc(/N=C/c2c(O)ccc3oc4c(c23)CCCC4)n1	6	73*	0	-36	7	16	+
CN(c1ccccc1)C1CCCCC1NS(=O)(=O)c1ccc(Cl)cc1 (stereo unspecified)	0	66*	-1	27	6	-3	+
O=C(Nc1ccccc1N1CCCCC1)c1ccccc1F	8	61*	2	-62	7	-22	+
CCNC(=O)Nc1ccc2nc(C)n(Cc3cccc(Cl)c3)c(=O)c2c1	x	-49	x	x	15	x	x
Cc1cc(N2CCCCC2)nc(NCc2ccccc2)n1	x	-38	-1	-3	32	10	x
O=S(=O)(c1cccs1)N1CN(Cc2cccs2)c2nc3ccccc3nc21	22	65*	-1	0	13	-18	i
CN(C)CCCN(Cc1cnn(-c2ccccc2)c1)Cc1ccco1	x	-10	x	x	4	x	x
CCOC(=O)c1cnc2ccc(OCC)cc2c1N(C)Cc1ccccc1	-6	90*	-2	14	5	8	+
COc1cccc(CN(Cc2ccc3c(c2)OCO3)CC(C)O)c1OC (stereo unspecified)	x	11	x	x	3	x	x
Brc1ccc(Cn2c(-c3cncs3)nc3ccccc32)cc1	x	70*	-3	21	2	-20	i
CC(=O)N1c2ccccc2C(C)CC12CCCCC2 (stereo unspecified)	10	93*	1	29	8	-18	+
Cc1cc(C(=O)NCC(c2ccco2)N(C)C)no1 (stereo unspecified)	x	71*	0	28	1	13	i
COc1ccc([C@@H](C)c2cc3c(cc2O)OCO3)cc1	x	-14	x	x	13	x	x
CCn1c(=O)oc2cc(S(=O)(=O)NC3CCN(Cc4ccccc4)CC3)ccc21	x	-91	x	x	4	x	x
COc1ccc(C2=NN(C(=O)CN3CCCCC3)C(c3ccc(OC)cc3)C2)cc1 (stereo unspecified)	9	0	-1	x	5	18	x
COC(=O)c1cc2ccsc2n1Cc1cccc(F)c1	-2	67*	2	20	8	-15	+
O=C(CSc1nnc(-c2ccc(S(=O)(=O)N3CCCC3)cc2)o1)OC1CCCCC1	x	23	x	x	15	x	x

Screens as filed in PubChem.
